PubChem BioAssay
Activity calls are given as the source filed them. Unless noted, no rule for the calls is given here.

Legend:
[1] = compounds binding Alexa647 anti-His antibody – biochemical, small-molecule microarray, 635 nm fluorescence, artefact control for SMM control protein annotation, primary screen (AID 1128); settings: higher = more signal;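 also: score merges feature fluorescence with signal-to-noise for each printed compound spot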
[2] = test system: Human papillomavirus type 1a E7 protein (residues 1-88); assay: HPV1a E7 small-molecule binders, primary screen, biochemical, small-molecule microarray, residues 1-88, 635 nm (AID 1129); settings: small-molecule microarray binding, fluorescence 635 nm; higher = more signal
[3] = target: Focal adhesion kinase 1 (Homo sapiens) (UniProt Q05397); assay: PTK2 protein binding on printed compound slides – biochemical, small-molecule microarray, 635/667 nm fluorescence, BSA, DTT, primary screen (AID 1130); settings: 635 nm fluorescence, higher = more signal;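 also: composite of spot emission at 667 nm and signal to noise over triplicate slides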
Chain of Focal adhesion kinase 1 (Homo sapiens) (Q05397 whole entry, looked up): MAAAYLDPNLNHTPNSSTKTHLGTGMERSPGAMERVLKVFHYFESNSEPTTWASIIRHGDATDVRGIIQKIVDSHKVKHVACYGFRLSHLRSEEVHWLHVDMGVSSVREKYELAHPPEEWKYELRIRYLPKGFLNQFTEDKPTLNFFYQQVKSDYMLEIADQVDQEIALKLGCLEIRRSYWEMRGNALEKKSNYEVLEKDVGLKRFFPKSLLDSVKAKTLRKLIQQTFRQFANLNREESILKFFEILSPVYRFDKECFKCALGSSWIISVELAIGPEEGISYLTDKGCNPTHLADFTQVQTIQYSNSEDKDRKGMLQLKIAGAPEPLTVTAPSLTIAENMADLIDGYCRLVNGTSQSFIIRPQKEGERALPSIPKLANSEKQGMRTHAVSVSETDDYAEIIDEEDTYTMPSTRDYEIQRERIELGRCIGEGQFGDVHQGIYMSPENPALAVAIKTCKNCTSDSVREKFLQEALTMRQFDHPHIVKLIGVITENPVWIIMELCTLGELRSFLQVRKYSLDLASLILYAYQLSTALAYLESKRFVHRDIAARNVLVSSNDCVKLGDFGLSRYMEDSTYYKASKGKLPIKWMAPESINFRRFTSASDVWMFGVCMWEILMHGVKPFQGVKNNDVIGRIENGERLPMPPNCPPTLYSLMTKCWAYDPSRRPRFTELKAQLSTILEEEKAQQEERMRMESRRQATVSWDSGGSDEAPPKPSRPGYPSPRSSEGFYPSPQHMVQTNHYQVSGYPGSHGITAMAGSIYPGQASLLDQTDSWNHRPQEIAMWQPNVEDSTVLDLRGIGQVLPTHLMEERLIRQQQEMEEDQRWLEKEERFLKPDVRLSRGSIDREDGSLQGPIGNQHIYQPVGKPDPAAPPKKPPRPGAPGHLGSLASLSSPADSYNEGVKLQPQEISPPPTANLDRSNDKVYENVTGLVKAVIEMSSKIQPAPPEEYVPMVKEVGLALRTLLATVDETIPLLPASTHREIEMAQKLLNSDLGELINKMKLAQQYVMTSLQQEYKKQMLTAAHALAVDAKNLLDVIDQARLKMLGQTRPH

[4] = test system: Fibrinogen (Alexa647-labelled); assay: Alexa647-fibrinogen binding to printed small molecules – biochemical, small-molecule microarray, 635/667 nm fluorescence, artefact control for SMM control-protein annotation, profiling panel (AID 1131); settings: fibrinogen-A647 binding fluorescence, higher = more signal;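 also: z-score merges 667 nm fluorescence with per-spot signal-to-noise over triplicate slides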
[5] = target: Follistatin (Homo sapiens) (UniProt P19883); assay: FST protein binding to printed compounds – biochemical, small-molecule microarray, 635/667 nm fluorescence, primary screen (AID 1132); settings: 635 nm fluorescence, higher = more signal
Chain of Follistatin (Homo sapiens) (P19883 whole entry, looked up): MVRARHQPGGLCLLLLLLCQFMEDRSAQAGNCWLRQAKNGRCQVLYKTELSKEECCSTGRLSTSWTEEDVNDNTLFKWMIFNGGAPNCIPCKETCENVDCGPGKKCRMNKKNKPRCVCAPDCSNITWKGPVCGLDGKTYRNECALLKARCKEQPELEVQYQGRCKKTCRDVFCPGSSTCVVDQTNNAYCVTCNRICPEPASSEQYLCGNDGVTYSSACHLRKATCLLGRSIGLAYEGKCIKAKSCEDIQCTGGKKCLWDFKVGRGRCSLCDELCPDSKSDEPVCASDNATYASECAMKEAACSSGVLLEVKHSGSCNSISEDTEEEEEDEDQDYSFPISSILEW

[6] = target: Fibroblast growth factor 2 (Homo sapiens) (UniProt P09038); assay: basic fibroblast growth factor binding to printed compounds – biochemical, small-molecule microarray, 635/667 nm fluorescence, primary screen (AID 1133); settings: FGF2, fluorescence 635/667, higher = more signal
Chain of Fibroblast growth factor 2 (Homo sapiens) (P09038 whole entry, looked up): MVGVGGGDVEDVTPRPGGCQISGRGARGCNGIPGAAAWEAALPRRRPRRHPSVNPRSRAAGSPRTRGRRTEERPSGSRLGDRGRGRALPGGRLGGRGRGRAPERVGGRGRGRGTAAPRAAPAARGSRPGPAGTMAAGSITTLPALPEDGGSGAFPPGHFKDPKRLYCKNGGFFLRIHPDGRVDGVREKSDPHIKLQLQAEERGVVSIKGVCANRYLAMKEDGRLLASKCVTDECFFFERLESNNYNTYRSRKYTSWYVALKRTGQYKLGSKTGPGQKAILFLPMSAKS

[7] = JC-1 mitochondrial potential readout, lung cancer cells – cell-based, A549, JC-1 fluorescence, basal, 24 h, 100 nL, profiling panel (AID 1138); settings: higher = more signal;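 also: A549 lung adenocarcinoma cells under basal conditions with no added stimulus; test concentration not given here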
[8] = test system: Lefty1; assay: Lefty1 protein binding to printed compounds – biochemical, small-molecule microarray, 635/667 nm fluorescence, primary screen (AID 1139); settings: fluorescence 635/667, higher = more signal
[9] = test system: wheat germ agglutinin (Triticum aestivum), Alexa647-labelled; assay: Alexa647-WGA lectin binding to printed small molecules – biochemical, small-molecule microarray, 635/667 nm fluorescence, artefact control for SMM control-protein annotation, profiling panel (AID 1140); settings: WGA-A647 binding, 635 nm fluorescence, higher = more signal;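 also: score merges 667 nm feature emission with signal to noise over triplicate slides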
[10] = target: Luciferin 4-monooxygenase (Photinus pyralis) (UniProt P08659); assay: inhibition of purified Photinus pyralis luciferase – biochemical, luminescence, purified enzyme, 2006 set, primary screen (AID 1141); settings: purified firefly luciferase, SteadyGlo luminescence, 30 min; higher = more signal, called active from +8 up or from −8 down;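 also: cell-free assay with purified firefly luciferase at 100 ng per well in PBS; test concentration not given here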
Chain of Luciferin 4-monooxygenase (Photinus pyralis) (P08659 whole entry, looked up): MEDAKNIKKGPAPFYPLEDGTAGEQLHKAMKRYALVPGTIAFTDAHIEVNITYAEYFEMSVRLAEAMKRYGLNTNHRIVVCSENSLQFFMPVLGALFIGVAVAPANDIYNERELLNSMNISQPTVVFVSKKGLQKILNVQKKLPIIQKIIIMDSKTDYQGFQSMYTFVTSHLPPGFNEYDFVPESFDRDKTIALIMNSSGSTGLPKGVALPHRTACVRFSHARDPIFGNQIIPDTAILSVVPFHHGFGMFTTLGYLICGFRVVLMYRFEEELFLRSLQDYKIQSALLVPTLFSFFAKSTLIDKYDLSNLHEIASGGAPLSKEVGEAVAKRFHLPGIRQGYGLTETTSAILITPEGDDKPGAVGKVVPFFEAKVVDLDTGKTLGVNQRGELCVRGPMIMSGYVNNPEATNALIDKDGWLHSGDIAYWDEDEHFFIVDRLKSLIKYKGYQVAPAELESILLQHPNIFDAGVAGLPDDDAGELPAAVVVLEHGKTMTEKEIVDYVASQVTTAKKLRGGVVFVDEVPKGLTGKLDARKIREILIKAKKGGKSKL

[11] = test system: Wnt5a (protein binding on small-molecule microarray); assay: small molecules binding Wnt5a protein – biophysical, small-molecule microarray, 635/667 nm fluorescence, primary screen (AID 1142); settings: 635 nm fluorescence, higher = more signal;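 also: fluorescence read at 667 nm with signal to noise per printed feature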
[12] = ATP-based viability of Huh7 replicon cells – cell-based, CellTiter-Glo luminescence, basal, 48 h, cytotoxicity control for HCV replication inhibitor project, primary screen (AID 1143); settings: higher = more signal, called active from +8 up or from −8 down;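 also: Huh7 hepatoma cells carrying a hepatitis C replication reporter with no stimulus; test concentration not given here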
[13] = Pseudomonas biofilm growth suppression – PAO1 strain, BacTiter-Glo luminescence, LB-PBS, primary screen (AID 1144); settings: P. aeruginosa PAO1 biofilm, 12 h, higher = more signal
[14] = basal CRE-LacZ reporter activity in PC12 – cell-based, unstimulated, primary screen (AID 1145); settings: no forskolin, luminescence, 4.5 h, higher = more signal, called active from +8 up or from −8 down
[15] = forskolin-driven CRE-LacZ activity in PC12 – cell-based, CRE-LacZ reporter, forskolin-stimulated, primary screen (AID 1146); settings: luminescence, 4.5 h, higher = more signal, called active from +8 up or from −8 down;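 also: PC12 cells with 6xCRE LacZ reporter stimulated by forskolin 10 µM; beta-galactosidase reporter signal reflecting CREB driven transcription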
[16] = target: Streptavidin (Streptomyces avidinii) (UniProt P22629); assay: compounds binding control protein streptavidin – biophysical, small-molecule microarray, 635/667 nm fluorescence, artefact control for SMM compound annotation, primary screen (AID 1147); settings: higher = more signal;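 also: signal reflects streptavidin binding to arrayed compounds as a control protein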
Chain of Streptavidin (Streptomyces avidinii) (P22629 whole entry, looked up): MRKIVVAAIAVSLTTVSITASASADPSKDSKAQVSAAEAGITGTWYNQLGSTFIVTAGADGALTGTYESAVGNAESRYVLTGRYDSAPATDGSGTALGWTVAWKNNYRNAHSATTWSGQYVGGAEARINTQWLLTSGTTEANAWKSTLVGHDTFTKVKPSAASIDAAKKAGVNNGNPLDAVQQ

[17] = probe aInhba binding on compound microarray – biochemical, small-molecule microarray, 635/667 nm fluorescence, primary screen (AID 1148); settings: higher = more signal;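 also: score merges 667nm spot fluorescence with signal-to-noise for antibody binding to printed compounds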
[18] = target: Torsin-1A (Homo sapiens) (UniProt O14656); assay: TOR1A wild-type binding on microarray – cell lysate, small-molecule microarray, lysate, 635/667 nm, primary screen (AID 1149); settings: COS7 hTOR1A-WT lysate, 635 nm fluorescence, higher = more signal
Chain of Torsin-1A (Homo sapiens) (O14656 whole entry, looked up): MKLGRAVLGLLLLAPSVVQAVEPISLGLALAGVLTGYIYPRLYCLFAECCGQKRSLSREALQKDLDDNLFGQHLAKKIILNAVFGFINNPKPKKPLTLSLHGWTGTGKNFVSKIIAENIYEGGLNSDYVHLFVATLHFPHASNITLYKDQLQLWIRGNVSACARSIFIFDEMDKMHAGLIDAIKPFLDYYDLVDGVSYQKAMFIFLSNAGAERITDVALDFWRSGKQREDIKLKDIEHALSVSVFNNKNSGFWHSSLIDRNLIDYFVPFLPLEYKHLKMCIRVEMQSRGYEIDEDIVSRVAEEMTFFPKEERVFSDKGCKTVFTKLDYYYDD

[19] = target: Torsin-1A (Homo sapiens) (UniProt O14656); assay: torsin A mutant lysate binding on microarrays – cell lysate, small-molecule microarray, COS7 lysate, 635/667 nm fluorescence, primary screen (AID 1150); settings: COS7 hTOR1A mutant lysate, 635 nm fluorescence, higher = more signal;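 also: score pools 667 nm emission and signal to noise measuring lysate protein binding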
[20] = test system: Sonic hedgehog protein (Shh); assay: Sonic hedgehog microarray binding compounds – biochemical, small-molecule microarray, 635/667 nm fluorescence, primary screen (AID 1151); settings: 635 nm fluorescence, higher = more signal;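 also: Shh protein binding to compounds spotted on small-molecule microarray slides; score combines spot fluorescence intensity with signal-to-noise across triplicate slides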

Row | SMILES | composite z-score [1] | composite z-score [2] | composite z-score [3] | composite z-score [4] | composite z-score [5] | composite z-score [6] | z-score [7] | composite z-score [8] | composite z-score [9] | z-score [10] | composite z-score [11] | z-score [12] | z-score [13] | z-score [14] | z-score [15] | composite z-score [16] | composite z-score [17] | composite z-score [18] | composite z-score [19] | composite z-score [20]
1 | NC(=O)NCC#Cc1ccc2c(c1)[C@]1(C(=O)N2)[C@H](c2ccc(O)cc2)N2[C@H](c3ccccc3)[C@H](c3ccccc3)OC(=O)[C@H]2[C@@H]1C(=O)Nc1nc2ccccc2s1 | -0.185 | 0.622 | -0.15 | 0.666 | 1.44 | 1.49 | -2.24 | 0.9 | 0.717 | -1.49 (inactive) | 0.303 | -0.623 (inactive) | -1.41 (inactive) | -0.788 (inactive) | -0.988 (inactive) | 0.106 | -0.0018 | 0.374 | -0.0346 | 1.09
2 | COCCOC(=O)N1C(=O)[C@@]2(c3ccccc31)[C@H](C(=O)N1CCN(c3ncccn3)CC1)[C@H]1C(=O)O[C@H](c3ccccc3)[C@H](c3ccccc3)N1[C@@H]2c1ccc(OCCO)cc1 | 2.77 | 1.21 | 2.12 | 0.967 | 1.23 | 0.891 | -0.587 | 0.612 | 0.965 | -1.3 (inactive) | 0.561 | -1.12 (inactive) | -0.236 (inactive) | 1.3 (inactive) | -0.599 (inactive) | 1.19 | 0.336 | 0.281 | 0.59 | 1.82
3 | [N-]=[N+]=Nc1ccccc1[C@H]1OC(c2ccc(OCCCO)cc2)=N[C@@]1(CCS(=O)(=O)c1ccccc1)C(=O)N1CCCCC1 | 2.65 | 1.23 | 0.944 | 0.989 | 0.83 | -0.0535 | -1.11 | -0.0647 | 1.27 | -11.7 (active) | 0.375 | -4.28 (inactive) | -1.21 (inactive) | 0.47 (inactive) | -0.993 (inactive) | 1.89 | 0.153 | 0.456 | 1.01 | -0.678
4 | COc1ccccc1CN1C(=O)c2ccccc2[C@@H](C(=O)NC(C)C)[C@@H]1c1ccc(CO)cc1 | 1.73 | 1.15 | 0.476 | 1.01 | 1.33 | 1.32 | 1.43 | 0.456 | 0.112 | -0.586 (inactive) | 0.428 | -0.486 (inactive) | 0.464 (inactive) | -0.735 (inactive) | -0.784 (inactive) | 0.131 | 0.46 | -0.0764 | 0.0096 | 1.84
5 | NCCCCCCNC(=O)[C@H]1C[C@H]2C(=O)N[C@@H](Cc3ccccc3)C(=O)N2[C@H]1c1ccc(O)cc1 | 2.04 | 0.692 | 0.937 | 0.999 | 1.32 | 0.619 | -0.267 | 0.795 | 1.1 | 0.166 (inactive) | 0.21 | 0.277 (inactive) | -0.652 (inactive) | -1.48 (inactive) | -1.24 (inactive) | 1.38 | 0.103 | 2.14 | 0.394 | 1.07
6 | C=CC[C@@]12N=C(c3ccc(OCCCO)cc3)O[C@@H]1c1ccccc1N(CCS(=O)(=O)c1ccccc1)C2=O | 0.954 | 1.22 | 0.87 | 0.944 | 1.3 | 1.55 | 0.699 | 0.51 | 0.961 | -12.1 (active) | 0.518 | -3.23 (inactive) | -0.196 (inactive) | -0.744 (inactive) | -2.22 (inactive) | 1.41 | 0.136 | 0.558 | 0.264 | 1.62
7 | C=C(/C(=C/C[C@@H](OC(=O)c1ccncc1)c1ccc(OCCO)cc1)c1cc(C(=O)OC)ccc1OC)C(C)C | 0.217 | 1.19 | -0.4 | 0.135 | 0.623 | 0.417 | 0.628 | 0.632 | 0.592 | -0.467 (inactive) | 0.308 | -1.79 (inactive) | -0.745 (inactive) | 2.06 (inactive) | 0.96 (inactive) | 0.747 | -0.271 | 0.0376 | 0.266 | 1.7
8 | CCCC[C@@H]1C[C@H]1[C@@H](NC(=O)c1cccnc1)c1ccc(-c2ccccc2)cc1 | -0.238 | -0.647 | -0.14 | -2.12 | -1.17 | -2.03 | 0.475 | -0.815 | -0.166 | 0.0562 (inactive) | -0.995 | -2.72 (inactive) | -0.327 (inactive) | -0.372 (inactive) | 0.162 (inactive) | -1.02 | -0.251 | -2.78 | -1.29 | -0.822
9 | COc1ccc(C(O)C2C=CC3C(=O)N(c4ccccc4)C(=O)C3N2Nc2ccc(C#N)cc2)c2ccccc12 (stereo not given) | 1.67 | 1.25 | 0.0632 | 0.979 | 0.944 | -0.012 | -0.616 | 0.392 | 1.04 | -0.786 (inactive) | 0.0756 | -0.127 (inactive) | -0.856 (inactive) | -0.143 (inactive) | 0.976 (inactive) | 2.49 | 0.442 | 0.109 | 0.917 | -0.149
